The record followed here is PubChem BioAssay (NCATS).

“And” between values parts separate entries of the source, which are not always exact repeats. Identical values can stand only once. Unmarked numbers belong to inactive results. Inconclusive results are not listed. The source made the active and inactive calls. Unless noted, calls follow the shape of the dose curve; as a rule, active = well fitted curve in the direction sought with a large enough effect; inconclusive = small, poorly fitted or top-dose-only effect, or another doubt; inactive = no such curve, though single readings can be large; an effect the other way counts as inactive or inconclusive.

Assay [1] can be described thus: Cell Viability - HUV-EC-C (AID 542). Also: % is scaled to controls: 0 for no effect and ±100 for the full control effect; nearly all actives have a fitted effect of over 35% in size. Put shortly: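 Cells were seeded at 1000 per well and incubated 5 hr at 37 °C before compound addition. After 40 hr at 37 °C, CellTiter-Glo reagent was added for 20 min and luminescence read. AC50 values came from Hill-equation modelling.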
The nature of assay [2]: Cellular Toxicity (caspase-3) HepG2 (AID 654).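 Also: cells exposed to compound for 16 hours before reading; 0% = DMSO alone and 100% = caspase signal from 100 µM tamoxifen.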 Put shortly:
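Caspase 3/7 activation in HepG2 is measured as rising luminescence after a 16 hr treatment at 37 °C. Values are scaled between DMSO basal and 100 uM tamoxifen, and AC50 is fitted with the Hill equation.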

A short description of assay [3]: Cellular Toxicity (caspase-3) HUV-EC-C (AID 656). Put shortly: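 HUV-EC-C endothelial cells, 1000/well, were pre-incubated 5 hr at 37°C, then exposed to compounds for 16 hr at 37°C. Caspase-Glo 3/7 luminescence was read after 20 min at room temperature. AC50 came from Hill fits, normalized to DMSO and 100 uM tamoxifen.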
Assay [4] is described as follows: Cellular Toxicity (caspase-3) BJ (AID 658).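 Also: 0% = DMSO basal and 100% = 10 µM staurosporine.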 The following applies: Potency: caspase-3 activation. The method, boiled down: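 Plated BJ cells (1000/well) rested 5 hr, received compound for 16 hr at 37 °C, then Caspase-Glo 3/7 reagent for 1 hr at room temperature before luminescence reading.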
Assay [5] is described as follows: Cellular Toxicity (caspase-3) MRC-5 (AID 659).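 Also: 0% = DMSO basal and 100% = 10 µM staurosporine.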 The method, boiled down: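 Apoptosis readout in MRC-5 cells: luciferase light generated after caspase 3/7 cleaves a peptide-aminoluciferin substrate, measured post 16 hr compound incubation at 37 °C.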
Assay [6] can be described thus: Cellular Toxicity (caspase-3) Mesangial (AID 660).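 Also: combined caspase 3 and 7 activity read by Caspase-Glo luminescence; cells exposed to compound for 16 h before the caspase read.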 The method, boiled down:
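Seed cells derived from normal human renal glomeruli, incubate 5 h, add compounds across concentrations and incubate 16 h at 37 °C. Caspase 3/7 activation is then quantified by luciferase light, with AC50 derived by Hill modeling.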

Assay [7] is described as follows: Cellular Toxicity (caspase-3) H-4-II-E (AID 663).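 Also: cells exposed to compound for 16 hr before readout.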 The following applies: Potency: caspase-3 activation. Put shortly: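 Caspase 3/7 activation measured in H-4-II-E cells in complete culture medium after 16 hr treatment at 37 °C, using luciferase-coupled substrate readout; AC50 values come from Hill-equation fits of normalized concentration-response data.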
Assay [8] in a line: Cellular Toxicity (caspase-3) Hek293 (AID 664).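 Also: cells exposed to compound for 16 h at 37 °C before readout.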 The following applies: HEK293 caspase-3 activation, DMSO = 0%, 100 µM tamoxifen = 100%; at 92.2 µM (top of the series). The method, boiled down: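 qHTS, HEK293 (human embryonic kidney), 16 h cpd exposure in complete medium. Caspase-3/7 activation = luminescence increase; normalized to DMSO/100 uM tamoxifen; Hill-fit AC50.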
Assay [9] in a line: Cellular Toxicity (caspase-3) N2a (AID 665).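 Also: compound exposure lasted 16 h at 37 °C before readout.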 Put shortly:
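Caspase-3/7 activation, measured as increased luminescence from aminoluciferin release, is quantified in mouse N2a cells exposed to compounds for 16 h. Values are normalized to DMSO and 10 uM staurosporine, with AC50 derived by Hill modelling.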

Assay [10] is described as follows: Cellular Toxicity (caspase-3) NIH 3T3 (AID 666).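 Also: caspase signal read after 16 h compound exposure; 0% = DMSO basal and 100% = 100 µM tamoxifen stimulation.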 The method, boiled down: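 Cells were plated at 1000 per well and incubated 5 hr at 37°C, then compound was added for 16 hr. Caspase-Glo 3/7 reagent followed for 20 min at room temperature before luminescence was read.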
The nature of assay [11]: Cellular Toxicity (caspase-3) Renal Proximal Tubule (AID 667).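 Also: cells exposed to compound for 16 hours at 37 °C before detection; 0% = DMSO basal and 100% = 10 µM staurosporine.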 The conditions noted are these: Potency: caspase-3 activation. The method, boiled down:
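Primary rat proximal tubule cells, 1000/well, 5 h plating at 37 °C, then compound 16 h at 37 °C. Caspase-Glo 3/7 reagent, 1 h RT, luminescence. Normalized to DMSO (basal) and 10 uM staurosporine (100%); Hill-fit AC50.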

A short description of assay [12]: MultiTox-Fluor Cytotoxicity Assay - LYMP1-003 - Live Cells (AID 962). Also: potency is read from the fitted curve at half-maximal effect. Put shortly: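 Acute cytotoxicity is scored as a drop in live-cell protease activity in human lymphoblastoid LYMP1-003 cells after 16 hr compound exposure at 37 C. AC50 values come from Hill-equation modelling of concentration-response data.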
Assay [13] in a line: Cell Viability - LYMP2-003 (AID 965).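 Also: cells exposed to compounds for 24 h before reading; nearly all actives have a fitted effect of over 50% in size.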 Also: potency is read from the fitted curve at half-maximal effect. Put shortly: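 Human lymphoblastoid cells (2500/well) were pre-incubated 5 hr at 37 C, then exposed to compounds over a concentration range for 24 hr at 37 C. Intracellular ATP was read by CellTiter-Glo luminescence; AC50 came from Hill-equation fits.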
A short description of assay [14]: qHTS Assay for Identification of Small Molecule Inducers of Hypoxia Response (AID 2120; active = well fitted curve in the direction sought with a large enough effect in the signal ratio, with a control signal flat, not every such curve was filed as active; the % refers to the signal ratio; also: 0% is about no effect). Put shortly: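 Cell-based qHTS for reporter induction: hypoxia response element controlled beta-lactamase in ME-180 cells. Compounds incubated 17 h at 37 degrees C; activity from blue/green (460/530 nm) ratio, inducers ranked by AC50.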
Assay [15] deals with Peroxisome proliferator-activated receptor alpha (Homo sapiens) (UniProt Q07869). Description: qHTS assay for small molecule agonists of the peroxisome proliferator-activated receptor alpha (PPARalpha) signaling pathway (AID 651778). Also: % of control where 0% means no effect. The conditions noted are these: PathHunter PPARalpha complementation, chemiluminescence, 6 h; max response: active compounds read high. The method, boiled down:
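Cells plated at 2,000/well and held overnight at 37 C, 5% CO2, then compound added by pin tool for 6 hr; after PathHunter detection reagent and 60 min at room temperature, chemiluminescence from enzyme complementation was read.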

Assay [16] is described as follows: qHTS assay for cell viability of the p53RE-bla HCT-116 cell line (AID 743292). Also: % is scaled to controls: 0 for no effect and ±100 for the full control effect; nearly all actives have a fitted effect of over 55% in size. The method, boiled down: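 Viability of compound-treated p53RE-bla HCT-116 cells is taken from ATP-dependent luciferase luminescence. Treatment lasts 16 h at 37 C after a 5 h settling period; detection follows 30 min at room temperature.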
Assay [17] in a line: Cell Viability - MRC5 (AID 434; calls by dose curve;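 also: potency is read from the fitted curve at half-maximal effect; cells exposed to compound for 40 hours at 37 °C; potency reflects cytotoxicity seen as loss of intracellular ATP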). The conditions noted are these: MRC5 lung fibroblast viability, qHTS. The method, boiled down: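 Decrease in intracellular ATP, quantified by luciferase light output, reflects compound toxicity toward MRC5 cells exposed for 40 hr in complete culture medium. Concentration-response curves, scaled between DMSO and 100 uM tamoxifen, gave AC50 values.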

The nature of assay [18]: Cellular Toxicity (caspase-3) SHSY5Y (AID 657). The method, boiled down: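 SH-SY5Y human neuroblastoma cells (1500/well) were treated with compounds for 16 h at 37 °C, then Caspase-Glo 3/7 luminescence was read after 1 h at room temperature. Data normalized to DMSO and 10 uM staurosporine; AC50 from Hill fits.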
Assay [19] is described as follows: qHTS assay for small molecule agonists of the antioxidant response element (ARE) signaling pathway measured by Nrf2-dependant transcriptional activity - cell viability counter screen (AID 720653; active = well fitted curve in the direction sought with a large enough effect in the repeat runs; an effect the other way counts as inactive or inconclusive; also: % is scaled to controls: 0 for no effect and ±100 for the full control effect). The following applies: ARE-bla HepG2 viability, CellTiter-Glo ATP luminescence, 16 h; max response: active compounds read low. Put shortly: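 ARE-bla HepG2 cells (2,000/well) rested 5 hrs at 37C/5% CO2, then exposed to compounds in DMSO for 16 hrs. Viability was read in the same wells as intracellular ATP by luminescence, 30 min at room temperature after reagent addition.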

Assay [20] in a line: qHTS assay for cell viability of HEK293 cells (AID 743288). Also: nearly all actives have a fitted effect of over 50% in size. Also: potency is read from the fitted curve at half-maximal effect. As to max response: % is scaled to controls: 0 for no effect and ±100 for the full control effect. The conditions noted are these: ATP luminescence (CellTiter-Glo), 18 h; max response: active compounds read low. The method, boiled down:
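After 18 h compound exposure at 37 C, parental HEK293 cells (2,000/well) are lysed with CellTiter-Glo and luminescence is read following 30 min at room temperature.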

Peroxisome proliferator-activated receptor alpha (Homo sapiens), sequence (Q07869 whole entry, looked up): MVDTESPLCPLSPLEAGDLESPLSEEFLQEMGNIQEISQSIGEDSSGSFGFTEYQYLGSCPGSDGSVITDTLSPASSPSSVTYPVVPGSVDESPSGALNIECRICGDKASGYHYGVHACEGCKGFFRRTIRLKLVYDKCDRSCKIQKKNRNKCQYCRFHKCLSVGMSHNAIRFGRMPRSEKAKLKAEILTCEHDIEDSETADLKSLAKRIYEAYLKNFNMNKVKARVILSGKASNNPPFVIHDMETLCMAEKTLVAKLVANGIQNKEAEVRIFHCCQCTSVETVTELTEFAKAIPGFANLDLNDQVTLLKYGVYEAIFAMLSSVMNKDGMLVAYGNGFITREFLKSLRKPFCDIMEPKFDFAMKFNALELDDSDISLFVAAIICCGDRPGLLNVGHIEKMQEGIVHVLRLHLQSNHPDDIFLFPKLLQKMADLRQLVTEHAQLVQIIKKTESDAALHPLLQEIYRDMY

For `CCN(CC)c1ccc(N)cc1`, the Potency entry in assay [1], in assay [2], in assay [3], in [4], in assay [7] and in assay [11] was “inactive” throughout. Besides, the Potency result in assay [12], in [14] and in assay [16] was “inactive” throughout. In addition, the result in assay [5], in assay [6], in assay [9] and in assay [10] was inactive. In addition, the caspase-3 activation in assay [8] was 18.6%. Besides, in assay [13], the Potency is 39.8 µM (active). For the same molecule, the max response in assay [15] is -0.774%.

For the molecule `Oc1cc2c(cc1O)[C@H]1c3ccc(O)c(O)c3OC[C@@]1(O)C2`, the Potency in assay [17] is above 92 µM; in [12], 50.1 µM (active); in assay [13], 31.6 µM (active). The Potency entry in assay [2], in [3], in [18], in assay [4], in assay [7] and in [11] was “inactive” each time. Moreover, the Potency entry in [14] was “inactive”. For the same molecule, the result in assay [5], in assay [6], in assay [9] and in assay [10] was inactive. The caspase-3 activation in [8] was 0.207%. In addition, the max response is -1.65% in assay [15], -29.6% in assay [19] and -28.5% in assay [20].

For `Cc1ccccc1OCC1CO1` (configuration not stated), in [17], the Potency was above 92 µM. The Potency entry in [1], in [2], in [3], in assay [18], in assay [4] and in assay [7] was “inactive” in each case. Besides, the Potency entry in assay [11], in assay [12], in assay [13], in assay [14] and in assay [16] was “inactive” throughout. In addition, the call in [5], in assay [6], in [9] and in assay [10] was inactive. Further, the caspase-3 activation in assay [8] is 0.226%. In addition, the values for the max response in [15], in assay [19] and in assay [20] were -1.41%, 0.854% and -12.7%, respectively.

In the case of `O=C(Cl)c1ccc([N+](=O)[O-])cc1`, the Potency in assay [17] was above 92 µM. The Potency entry in assay [1], in assay [2], in assay [3], in assay [18], in assay [4] and in [7] was “inactive” each time. The Potency result in [11], in [12], in assay [13], in assay [14] and in [16] was “inactive” throughout. Moreover, the molecule was classed as inactive in assay [5], in [6], in assay [9] and in assay [10]. Also, in assay [8], the caspase-3 activation is -0.0349%. In addition, the max response in assay [15] was -4.65%; in assay [19], 1.64%; in [20] it was 0.724%.

As for `O=[N+]([O-])c1cc(N(CCO)CCO)ccc1NCCO`, the Potency was 67.7 µM in assay [17] and 44.7 µM (active) in [20]. In addition, the Potency result in [2], in assay [3], in [18], in [4], in assay [7] and in assay [11] was “inactive” throughout. In addition, the Potency entry in [12], in assay [14] and in [16] was “inactive” in each case. The result in assay [5], in assay [6], in assay [9] and in assay [10] was inactive. Moreover, in assay [8], the caspase-3 activation was -3.81%. Further, the max response in [15] is -11.2% and -4.73%; in assay [19] it was -24.7%.

Consider `Cc1ccc(O)c(N)c1`, for which the figures for the Potency in assay [17] and in [13] were above 92 µM and 79.4 µM (active), respectively. The Potency result in [1], in assay [2], in assay [3], in [18], in assay [4] and in assay [7] was “inactive” in each case. Also, the Potency entry in [11], in assay [12], in assay [14] and in assay [16] was “inactive” in each case. The molecule was called inactive in assay [5], in assay [6], in assay [9] and in [10]. The caspase-3 activation in [8] is 1.75%. In addition, the values for the max response in [15], in [19] and in assay [20] were -1.19%, -26.2% and -7.01%, respectively.
